Experimental findings from PubChem BioAssay (NCATS) are described below.

Molecules are shown by their SMILES. Results filed as inconclusive are left out. Entries that show only a call come without a potency. A number with no mark means an inactive call. The source made the active and inactive calls. Calls come from the whole dose curve; as a rule, active = well fitted inhibition curve with a large enough effect; inconclusive = small, poorly fitted or top-dose-only effect; inactive = no such curve, though single readings can be large or run the other way.

The target of one experiment is Rap guanine nucleotide exchange factor 4 (Homo sapiens) (UniProt Q8WZA2). As to the kind of experiment: Confirmatory qHTS for antagonist of cAMP-regulated guanine nucleotide exchange factor 4 (EPAC2) (AID 1645885). Note: nearly all actives have a fitted effect of over 25% in size. Note: potency is the fitted concentration of half-maximal effect. The conditions noted are these: EPAC2 Rap1B-BODIPY-GDP exchange fluorescence, biochemical; series mostly up to 12.7 µM.
Sequence of Rap guanine nucleotide exchange factor 4 (Homo sapiens) (Q8WZA2 whole entry, looked up): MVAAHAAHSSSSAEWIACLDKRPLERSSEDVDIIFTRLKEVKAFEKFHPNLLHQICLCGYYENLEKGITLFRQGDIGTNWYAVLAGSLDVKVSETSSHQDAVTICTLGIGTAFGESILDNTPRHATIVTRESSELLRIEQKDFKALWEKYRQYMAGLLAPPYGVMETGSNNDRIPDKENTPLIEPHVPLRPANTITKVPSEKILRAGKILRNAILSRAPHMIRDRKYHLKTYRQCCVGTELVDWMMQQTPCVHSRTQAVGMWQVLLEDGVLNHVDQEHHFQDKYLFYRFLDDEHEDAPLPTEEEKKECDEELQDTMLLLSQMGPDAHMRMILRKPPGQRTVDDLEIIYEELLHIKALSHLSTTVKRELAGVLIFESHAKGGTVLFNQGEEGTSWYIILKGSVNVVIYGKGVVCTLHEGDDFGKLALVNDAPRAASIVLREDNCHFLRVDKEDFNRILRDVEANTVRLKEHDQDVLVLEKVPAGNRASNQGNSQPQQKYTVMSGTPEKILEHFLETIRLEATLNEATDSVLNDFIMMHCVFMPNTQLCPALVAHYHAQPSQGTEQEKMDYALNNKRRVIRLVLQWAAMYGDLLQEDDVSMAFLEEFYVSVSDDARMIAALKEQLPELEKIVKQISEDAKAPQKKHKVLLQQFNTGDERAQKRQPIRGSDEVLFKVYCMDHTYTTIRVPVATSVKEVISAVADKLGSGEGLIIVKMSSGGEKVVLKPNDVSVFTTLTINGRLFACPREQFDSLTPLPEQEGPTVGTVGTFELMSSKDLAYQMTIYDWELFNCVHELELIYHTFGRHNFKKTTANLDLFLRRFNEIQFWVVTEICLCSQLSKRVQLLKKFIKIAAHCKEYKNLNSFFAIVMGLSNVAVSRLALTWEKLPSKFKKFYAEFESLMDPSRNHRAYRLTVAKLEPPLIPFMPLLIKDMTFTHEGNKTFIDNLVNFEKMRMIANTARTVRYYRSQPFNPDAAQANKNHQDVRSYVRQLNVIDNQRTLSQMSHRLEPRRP
Turning to `COc1ccccc1[C@]1(C)ON(c2ccccc2C(F)(F)F)C1=O`, the Potency entry is “inactive”.

Take `COc1ccc(C(CC(=O)c2ccc(C)cc2)C(C#N)C#N)cc1OC` (stereo not given): the Potency entry is “inactive”.

With `COc1ccc(-n2c(NC(=O)c3ccco3)c(C#N)c3nc4ccccc4nc32)cc1`, the Potency result was “inactive”.

On to `Cc1ccc(C)c(N2CCN(C(=O)c3ccc4c(=O)n5c(nc4c3)CCCCC5)CC2)c1`, for which the Potency result was “inactive”.

Take `Oc1ccc2ccccc2c1/C=N/c1nc2c(s1)CCCC2`: the Potency entry was “inactive”.

Regarding `Nc1c2c(=O)[nH]c(O)cc2nn1-c1ccccc1`, the Potency result was “inactive”.

`Cc1ccc(C)c(-c2ccc(=O)n(Cc3c(F)cccc3Cl)n2)c1`: the Potency entry was “inactive”.

Consider `O=C(O)c1ccc(-c2nc(-c3ccc(Cl)cc3Cl)cs2)cc1`, for which the Potency entry was “inactive”.

In the case of `O=C(Nc1ccccc1)C1=C(O)CC(c2ccc(Cl)cc2)N2CCN=C12` (stereo not given), the Potency result was “inactive”.

As to `COc1ccc(CN(C(=O)c2cccs2)c2nccs2)cc1OC`, the Potency entry is “inactive”.

Regarding `CC(C)Nc1nc(NC(C)C)nc(OCCOC(=O)c2ccccc2)n1`, the Potency result is “inactive”.

As for `Cc1cccn2c(=O)c3cc(C#N)c(=NC(=O)c4ccccc4)n(Cc4ccco4)c3nc12`, the Potency result is “inactive”.

`CCOc1ccc(C(=O)N2CC(=O)Nc3ccc(C)cc3C2c2ccc(F)cc2)cc1OCC` (stereo not given): the outcome was “inactive [at 12.7 µM]”.

As to `CCOc1ncccc1C(=O)OC(C)C(=O)Nc1ccc(Cl)cn1` (stereo not given), the Potency is 0.213 µM (active).

Regarding `CCc1ccc(C(c2ccccc2)c2c(C)[nH]c3ccccc23)s1` (stereo not given), the Potency result is “inactive”.

For `COc1ccc(NC(=O)CN(C)C(=O)c2cc(-c3ccco3)nc3ccccc23)cc1`, the Potency entry was “inactive”.

As to `COc1ccc(/C=N/NC(=O)c2[nH]c3ccc(Br)cc3c2-c2ccccc2)c(C(=O)O)c1OC`, the Potency entry was “inactive”.

Take `COCCCNC(=O)C[C@@H]1C[C@@]2(C(=O)OC)CCCCC=C2N(Cc2cccc3ccccc23)C1=O`: the Potency result is “inactive”.

For `COc1cc(OC)c(NC(=O)CN(C)S(=O)(=O)c2ccc(-c3ccc(=O)[nH]n3)s2)cc1Cl`, the Potency result is “inactive”.

Turning to `COc1cccc(C(=O)Nc2ccc(NC(=O)c3ccco3)c(Cl)c2)c1`, the Potency entry is “inactive”.

Regarding `O=C(O)c1ccc(N2C(=O)CC(SC(=NCc3ccc4c(c3)OCO4)Nc3ccc(F)cc3)C2=O)cc1` (stereo not given), the Potency entry was “inactive”.

In the case of `Cc1sc2ncnc(N3CCC(C(=O)Nc4ccccc4C(C)(C)C)CC3)c2c1C`, the Potency entry was “inactive”.

Regarding `CC(C)Cc1ccc(CN2C(C(C)C)C(=O)N(Cc3cn(CCC4OCCO4)nn3)CCS2(=O)=O)cc1` (stereo not given), the Potency entry is “inactive”.

As for `COc1ccc(Oc2cn[nH]c2-c2ccc(OC)cc2O)cc1`, the Potency result was “inactive”.

In the case of `CCCC1=C/C(=C/c2ccc(-c3ccccc3OC)o2)C(=O)O1`, the Potency entry was “inactive”.

Consider `Fc1ccc(/C=C2\CCCC3=C2Nc2ncnn2C3c2ccc(F)cc2)cc1` (stereo not given), for which the Potency entry is “inactive”.

Regarding `CC[C@@H]1CC=C[C@H]2[C@H]1C(=O)N(Cc1ccccc1)[C@H]2c1ccc(OC)c(Cl)c1`, the Potency entry was “inactive”.

As to `CN(C)S(=O)(=O)c1ccc(N2CCCC2)c(C(=O)NCC2COc3ccccc3O2)c1` (stereo not given), the Potency is 30.1 µM (active).

As to `CCc1nc2c(OCC3CCCCC3)cccn2c1N(C)C(=O)c1ccc(C)cc1`, the Potency result was “inactive”.

For `Cn1cnnc1SCC(=O)Nc1sc2c(c1C(N)=O)CCC2`, the Potency entry was “inactive”.

For `Cc1ccc(CNc2nc(NCc3ccccc3)nc3ccsc23)c(C)c1`, the Potency result is “inactive”.

Turning to `COCCCn1c(=O)/c(=C\c2ccccc2OC(C)C)s/c1=C(/C#N)C(=O)Nc1ccc(C(=O)O)cc1`, the Potency result was “inactive”.

`CC(C)(C)Cc1c(-c2ccccc2)nc2ccc(Cl)cn12`: the Potency result is “inactive”.

With `COc1ccc(Cl)cc1NC(=O)c1c(NCc2ccc(C)o2)sc2c1CCCCC2`, the Potency result is “inactive”.

Turning to `COc1cccc(OCc2nc3ccccc3n2Cc2ccccc2)c1`, the Potency result was “inactive”.

For the compound `O=C(NCCCN1CCOCC1)c1ccc2c(c1)N(Cc1cccc(Cl)c1)C(=O)c1ccccc1S2`, the Potency entry was “inactive”.

In the case of `COc1ccc(/C=C/C(=O)Oc2ccc(C)c(C)c2)cc1OC`, the Potency entry was “inactive”.

As to `CC(C)c1ccc(/C=C/C(=O)Nc2ccc(CN3CCOCC3)cc2)cc1`, the Potency was 95.3 µM (active).

As for `Cc1ccc(C)c(Cn2c(C3CC(=O)N(c4ccccc4C)C3)nc3ccccc32)c1` (stereo not given), the Potency entry was “inactive”.

For the compound `Cc1cc(C)nc(NS(=O)(=O)c2ccc(NC(=O)CN3C(=O)S/C(=C\c4ccccc4)C3=O)cc2)n1`, the Potency result is “inactive”.

The target of a further experiment is Rap guanine nucleotide exchange factor 3 (Homo sapiens) (UniProt O95398). Kind of experiment: Counterscreen qHTS for antagonist of cAMP-regulated guanine nucleotide exchange factor 3 (EPAC1) (AID 1645888).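 Note: fluorescence loss as bound BODIPY-GDP is released from Rap1B.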 Particulars: Rap1B-BODIPY-GDP nucleotide exchange, fluorescence; series mostly up to 154 µM. In outline: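 Rap1B-BODIPY-GDP 250 nM + GDP 50 uM; cpds 7-pt, final 9.74 nM–152 uM (activator mode) or from 7.32 nM upwards (inhibitor mode); RT; FI 480/540 nm at 5 and 30 min, then ± cAMP, reread.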
Sequence of Rap guanine nucleotide exchange factor 3 (Homo sapiens) (O95398 whole entry, looked up): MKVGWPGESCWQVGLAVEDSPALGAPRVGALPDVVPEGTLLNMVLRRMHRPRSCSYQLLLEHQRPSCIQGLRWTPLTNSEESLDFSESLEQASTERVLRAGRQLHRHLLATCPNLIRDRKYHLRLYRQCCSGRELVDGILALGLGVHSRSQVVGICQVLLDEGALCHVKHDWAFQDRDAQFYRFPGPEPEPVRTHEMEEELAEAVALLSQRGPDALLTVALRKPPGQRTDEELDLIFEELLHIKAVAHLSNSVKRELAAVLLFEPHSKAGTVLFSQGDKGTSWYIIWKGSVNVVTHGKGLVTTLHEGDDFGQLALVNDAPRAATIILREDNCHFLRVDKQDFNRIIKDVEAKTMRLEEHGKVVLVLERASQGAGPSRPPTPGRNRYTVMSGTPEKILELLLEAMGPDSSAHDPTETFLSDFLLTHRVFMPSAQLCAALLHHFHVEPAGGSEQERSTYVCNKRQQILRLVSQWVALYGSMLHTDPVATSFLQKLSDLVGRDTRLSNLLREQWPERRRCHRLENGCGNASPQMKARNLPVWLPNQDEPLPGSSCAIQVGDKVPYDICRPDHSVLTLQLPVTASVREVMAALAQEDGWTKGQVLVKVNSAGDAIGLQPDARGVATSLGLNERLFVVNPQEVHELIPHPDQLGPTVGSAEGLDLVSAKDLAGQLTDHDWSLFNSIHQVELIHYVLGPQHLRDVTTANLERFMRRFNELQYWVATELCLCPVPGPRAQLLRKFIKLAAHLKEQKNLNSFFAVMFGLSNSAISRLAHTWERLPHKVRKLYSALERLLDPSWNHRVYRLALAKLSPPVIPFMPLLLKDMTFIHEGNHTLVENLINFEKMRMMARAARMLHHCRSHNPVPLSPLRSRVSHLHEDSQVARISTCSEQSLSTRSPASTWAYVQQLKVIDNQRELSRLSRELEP
On to `COc1ccccc1[C@]1(C)ON(c2ccccc2C(F)(F)F)C1=O`, for which the Potency result was “inactive”.

As to `COc1ccc(C(CC(=O)c2ccc(C)cc2)C(C#N)C#N)cc1OC` (stereo not given), the Potency entry was “inactive”.

For `COc1ccc(-n2c(NC(=O)c3ccco3)c(C#N)c3nc4ccccc4nc32)cc1`, the Potency entry is “inactive”.

In the case of `Cc1ccc(C)c(N2CCN(C(=O)c3ccc4c(=O)n5c(nc4c3)CCCCC5)CC2)c1`, the activity change, negative = inhibition was -18% [at 30.8 µM].

With `Oc1ccc2ccccc2c1/C=N/c1nc2c(s1)CCCC2`, the Potency result was “inactive”.

For the compound `Nc1c2c(=O)[nH]c(O)cc2nn1-c1ccccc1`, the Potency result is “inactive”.

Regarding `Cc1ccc(C)c(-c2ccc(=O)n(Cc3c(F)cccc3Cl)n2)c1`, the Potency result is “inactive”.

In the case of `O=C(O)c1ccc(-c2nc(-c3ccc(Cl)cc3Cl)cs2)cc1`, the activity change, negative = inhibition is -4.87% [at 30.8 µM].

Regarding `O=C(Nc1ccccc1)C1=C(O)CC(c2ccc(Cl)cc2)N2CCN=C12` (stereo not given), the Potency entry was “inactive”.

Take `COc1ccc(CN(C(=O)c2cccs2)c2nccs2)cc1OC`: the Potency entry was “inactive”.

For `CC(C)Nc1nc(NC(C)C)nc(OCCOC(=O)c2ccccc2)n1`, the Potency entry was “inactive”.

On to `Cc1cccn2c(=O)c3cc(C#N)c(=NC(=O)c4ccccc4)n(Cc4ccco4)c3nc12`, for which the activity change, negative = inhibition is 15.9% [at 30.8 µM].

In the case of `CCOc1ccc(C(=O)N2CC(=O)Nc3ccc(C)cc3C2c2ccc(F)cc2)cc1OCC` (stereo not given), the Potency entry is “inactive”.

On to `CCOc1ncccc1C(=O)OC(C)C(=O)Nc1ccc(Cl)cn1` (stereo not given), for which the activity change, negative = inhibition was -16.3% [at 30.8 µM].

With `CCc1ccc(C(c2ccccc2)c2c(C)[nH]c3ccccc23)s1` (stereo not given), the Potency result was “inactive”.

On to `COc1ccc(NC(=O)CN(C)C(=O)c2cc(-c3ccco3)nc3ccccc23)cc1`, for which the Potency result is “inactive”.

On to `COc1ccc(/C=N/NC(=O)c2[nH]c3ccc(Br)cc3c2-c2ccccc2)c(C(=O)O)c1OC`, for which the activity change, negative = inhibition is 0.744% [at 30.8 µM].

As to `COCCCNC(=O)C[C@@H]1C[C@@]2(C(=O)OC)CCCCC=C2N(Cc2cccc3ccccc23)C1=O`, the activity change, negative = inhibition is -43.8% [at 30.8 µM].

With `COc1cc(OC)c(NC(=O)CN(C)S(=O)(=O)c2ccc(-c3ccc(=O)[nH]n3)s2)cc1Cl`, the Potency result is “inactive”.

As to `COc1cccc(C(=O)Nc2ccc(NC(=O)c3ccco3)c(Cl)c2)c1`, the activity change, negative = inhibition is -46.5% [at 30.8 µM].

For the compound `O=C(O)c1ccc(N2C(=O)CC(SC(=NCc3ccc4c(c3)OCO4)Nc3ccc(F)cc3)C2=O)cc1` (stereo not given), the Potency result was “inactive”.

`Cc1sc2ncnc(N3CCC(C(=O)Nc4ccccc4C(C)(C)C)CC3)c2c1C`: the Potency result was “inactive”.

Turning to `CC(C)Cc1ccc(CN2C(C(C)C)C(=O)N(Cc3cn(CCC4OCCO4)nn3)CCS2(=O)=O)cc1` (stereo not given), the activity change, negative = inhibition was -13.5% [at 30.8 µM].

For the compound `COc1ccc(Oc2cn[nH]c2-c2ccc(OC)cc2O)cc1`, the activity change, negative = inhibition was -4.7% [at 30.8 µM].

In the case of `CCCC1=C/C(=C/c2ccc(-c3ccccc3OC)o2)C(=O)O1`, the activity change, negative = inhibition is -9.78% [at 30.8 µM].

Regarding `Fc1ccc(/C=C2\CCCC3=C2Nc2ncnn2C3c2ccc(F)cc2)cc1` (stereo not given), the activity change, negative = inhibition is -4.64% [at 30.8 µM].

For the compound `CC[C@@H]1CC=C[C@H]2[C@H]1C(=O)N(Cc1ccccc1)[C@H]2c1ccc(OC)c(Cl)c1`, the Potency entry is “inactive”.

Regarding `CN(C)S(=O)(=O)c1ccc(N2CCCC2)c(C(=O)NCC2COc3ccccc3O2)c1` (stereo not given), the Potency entry is “inactive”.

For the compound `CCc1nc2c(OCC3CCCCC3)cccn2c1N(C)C(=O)c1ccc(C)cc1`, the Potency result is “inactive”.

For the compound `Cn1cnnc1SCC(=O)Nc1sc2c(c1C(N)=O)CCC2`, the Potency result was “inactive”.

As for `Cc1ccc(CNc2nc(NCc3ccccc3)nc3ccsc23)c(C)c1`, the Potency entry was “inactive”.

Regarding `COCCCn1c(=O)/c(=C\c2ccccc2OC(C)C)s/c1=C(/C#N)C(=O)Nc1ccc(C(=O)O)cc1`, the activity change, negative = inhibition is 38.7% [at 30.8 µM].

Regarding `CC(C)(C)Cc1c(-c2ccccc2)nc2ccc(Cl)cn12`, the activity change, negative = inhibition was -2.23% [at 30.8 µM].

As for `COc1ccc(Cl)cc1NC(=O)c1c(NCc2ccc(C)o2)sc2c1CCCCC2`, the Potency result was “inactive”.

As to `COc1cccc(OCc2nc3ccccc3n2Cc2ccccc2)c1`, the Potency result was “inactive”.

On to `O=C(NCCCN1CCOCC1)c1ccc2c(c1)N(Cc1cccc(Cl)c1)C(=O)c1ccccc1S2`, for which the Potency entry is “inactive”.

With `COc1ccc(/C=C/C(=O)Oc2ccc(C)c(C)c2)cc1OC`, the Potency entry was “inactive”.

For `CC(C)c1ccc(/C=C/C(=O)Nc2ccc(CN3CCOCC3)cc2)cc1`, the Potency entry is “inactive”.

`Cc1ccc(C)c(Cn2c(C3CC(=O)N(c4ccccc4C)C3)nc3ccccc32)c1` (stereo not given): the Potency result was “inactive”.

`Cc1cc(C)nc(NS(=O)(=O)c2ccc(NC(=O)CN3C(=O)S/C(=C\c4ccccc4)C3=O)cc2)n1`: the Potency entry was “inactive”.
